The supplement of paper PMC6555819

Experiments:
Test in all cases: PBM binding z-score (relative to random genomic background probes); higher = stronger binding; sequences stand for … in GC…GCGATTGACAGCGTAGAATGAAGG
[1] = tested on: FXR:RXRa (NR concentration 270 nM, RXRa partner concentration 90 nM)
Method in brief: (§1)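 Probes were double-stranded and carried 34-nt variable regions with direct-repeat seeds, single-nucleotide variants, half-site ablations and random human genomic background sequences, printed on custom Agilent 4×180K protein-binding microarrays. Arrays were incubated 1 h with ligand-free nuclear receptor dimers in PBS pH 7.4, 2% milk, 0.02% Triton X-100, 1 mM DTT, 0.2 mg/mL BSA and 0.4 mg/ml salmon testes DNA. Antibodies against each partner (one per run) detected binding, and scanned fluorescence was regression-normalized. Binding z-scores use the random background probes as reference.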

[2] = tested on: LXRa:RXRa (NR concentration 270 nM, RXRa partner concentration 90 nM)
Method in brief: as §1

[3] = tested on: LXRa homodimer (NR concentration 270 nM)
Method in brief: as §1

[4] = tested on: LXRb:RXRa (NR concentration 270 nM, RXRa partner concentration 90 nM)
Method in brief: as §1

[5] = tested on: LXRb homodimer (NR concentration 270 nM)
Method in brief: as §1

[6] = tested on: PPARa:RXRa (NR concentration 270 nM, RXRa partner concentration 90 nM)
Method in brief: as §1

[7] = tested on: PPARg:RXRa (NR concentration 180 nM, RXRa partner concentration 90 nM)
Method in brief: as §1

[8] = tested on: PPARg:RXRa 270nM:90nM, anti-RXR (NR concentration 270 nM, RXRa partner concentration 90 nM)
Method in brief: as §1

[9] = tested on: PPARg:RXRa 30nM:10nM, anti-RXR (NR concentration 30 nM, RXRa partner concentration 10 nM)
Method in brief: as §1

[10] = tested on: PPARg:RXRa 90nM:30nM, anti-RXR (NR concentration 90 nM, RXRa partner concentration 30 nM)
Method in brief: as §1

Sequence	PBM binding z-score [1]	PBM binding z-score [2]	PBM binding z-score [3]	PBM binding z-score [4]	PBM binding z-score [5]	PBM binding z-score [6]	PBM binding z-score [7]	PBM binding z-score [8]	PBM binding z-score [9]	PBM binding z-score [10]
TCTCGGAGGACACGAAAGGTCAGAGCGCGACATC	3.05	4.07	2.95	3.16	-0.239	3.64	1.36	2.96	2.26	2.66
TCATATAGGTAAAATGTGAAAGTCGGTGTGGTAA	0.975	0.902	0.119	0.595	0.134	2.27	3.1	4.54	4.42	4.95
TCTCGGAGGACACGAAGCTCAGAGCTTTCCAGAG	0.39	-0.167	-0.771	-0.53	-1.25	-0.0868	-0.122	0.617	1.74	1.27
CGTCCAAGGTCAAAAGTCAGTGAAGAGATGACGG	6.47	5.19	0.641	3.79	1.42	5.14	5.67	5.87	3.41	5
TCGAATAGGTTAGTCGGGGCATTCAGCCAACATA	0.693	0.608	-0.0621	1.02	-0.284	1.29	0.133	1.54	2.74	1.94
CCTAGGAGGACAACAGGAGGTCAGAGCTGCCAGA	1.35	2.17	2.05	1.53	-0.406	2.1	0.818	0.597	-0.229	0.192
CTCGAAAGGTCTGTTGAGGTGAGTATACGGATAA	0.57	-0.177	-0.581	-0.275	-0.339	0.697	-0.00878	0.182	-0.0313	0.242
ATATGTAGATTACATCCGGGTCATTCAGGCTATG	1.18	1.51	0.625	1.99	0.664	2.51	1.42	1.25	0.659	1
AGAATTAGGTTATACGTAGATCAGGGAAGAAAGT	0.495	0.704	0.321	0.628	0.596	2.29	2.76	2.95	1.74	2.58
CCTGCTAGGTCATGATCAGCTAATCTACAGTATG	3.25	2.63	0.02	1.94	-0.0541	3.31	2.28	2.56	0.674	1.56
GATTCAGGGTCAAGGCCAGAGTACGCGTATTGAT	6.98	5.3	0.175	4.43	0.317	6.12	6.43	6.72	3.1	5.41
AGAATGAGGTTATTTAGATCAGGGAATTGCGGTC	2.23	1.9	0.538	1.56	0.456	2.9	1.33	1.89	0.586	1.17
ATCTCTAGGTAAAGATAGTTCAGTAAATGCAAAT	0.492	4.09	0.589	1.27	0.936	0.78	0.749	0.691	0.403	0.563
TCCTATAGGTAAAGGTGAAAGTCGAACGATATGA	1.05	1.25	-0.0559	1.25	-0.199	3.07	2.77	3.93	3.81	3.96
AGTCAAAGTTCATTTAGGTAACGTAAGATATGCT	6.47	6.25	6.58	4.2	3.14	4.58		6.05	2.98	5.09
AGAACGAGGGCACGCTGAGATGATAGCAGAGTAG	0.695	0.423	-0.425	0.0557	-0.697	2.1	2.33	1.98	0.819	1.41
ATCGAAAGGTCGACGAGGTGTGTATACACCGTTT	3.98	3.28	0.0715	2.62	0.354	4.22	2.22	3.12	1.02	2.17
TAGCCTAGATCAGATCGGGCCAGTATACGCTATA	-0.847	-1.11	-0.829	-1.18	-1.2	-1.18	0.218	-0.582	-0.499	-0.448
GCTAGCAGGGCATTTGGGTCACTCAATGACGGGC	0.398	0.383	-0.133	0.541	-0.663	1.77	1.28	1.08	-0.197	0.478
CCTTACGGGTCAAGGTTATAGCACGGGTGGTACG	5.23	3.73	0.318	2.98	0.019	5.02	4.65	4.69	2.06	3.64
ACTATTTGGTCAGCTGAGGTCACACACAATTCGG	3.54	3.48	2.98	3.81	1.88	3.9	1.86	2.4	0.852	1.66
ACTAGTTGGTCAGCTGAGCTCACACACAATTCGG	-0.29	-0.363	-0.563	-0.541	-0.142	-0.497	0.575	-0.784	-0.476	-0.673
